Source: PubChem BioAssay (Broad Institute)
HIV Env fusion – inhibitors of HIV-1 Env-driven cell-cell fusion, primary screen, HeLa-JRFL effector, CEM21 target cells, luciferase | inhibition, % at 12.3 µM | actives 1.1% (n = 360,000);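 active = mean replicate inhibition score of at least 50 and every replicate individually at or above 50; inconclusive = only one of the two criteria met; inactive = mean below 50 and not all replicates reaching 50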;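 note: 0% = plate neutral controls and 100% = maraviroc near 300 nM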
miR122 inh – miR-122 Renilla sensor signal increase in Huh7, primary screen, miR-122 inhibitor project, cell-based, single point, plate reader. AID 602342, 2012. Huh7 miR-122 Renilla luciferase sensor, 48 h; neutral wells = 0, positive control = 100. activation (reporter increase), % at 12.5 µM. actives 0.3% (n = 340,000);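 active = mean replicate activation score at least 90 and every replicate individually at or above 90; inconclusive = only one of the two criteria met; inactive = neither criterion met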;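 note: higher luciferase means less miR-122 activity so hits act as miR-122 inhibitors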
Wnt bcat act – Wnt/beta-catenin pathway activators, primary screen, cell-based, plate reader, single point; Wnt/beta-catenin reporter cell assay, activator; activation, % at 9.35 µM; actives 1.2% (n = 300,000); AID 743398, 2014; in the data active = activation above about 30%, passing the limit was not always enough; inconclusive = no clear call, values can overlap the other calls;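 note: 0% = neutral control wells and 100% = positive control wells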
esBAF inh – Bmi1 luciferase reporter increase in mESCs, primary screen, esBAF inhibitor project, mouse ES cells, Bmi1 luciferase knock-in, single point; 24 h; 100% = twice the neutral-well signal; reporter increase, % at 12.5 µM; actives 2% (n = 350,000); in the data active = activation above about 40%; inconclusive = no clear call, values can overlap the other calls;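 note: 0% = median of the plate's neutral control wells and 100% = double that signal; a rise in the Bmi1 reporter signal indicates esBAF inhibition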
MITF act – activators of MITF-driven TRPM1 promoter reporter, primary screen, cell-based, SK-MEL-5, luciferase, single point; actives 0.75% (n = 300,000); AID 588334, 2011; SK-MEL-5 TRPM1-promoter luciferase, 24 h; % of positive control, neutral wells = 0; activation, % at 12.5 µM;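 active = mean activation of at least 80% with every replicate also reaching 80%; inconclusive = mean reaches 80% but some replicate falls short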;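 note: 0% = neutral control wells and 100% = parthenolide positive control wells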
An asterisk follows results filed as active; ? = inconclusive; nt = not tested or not shown; [ ] = dose if it differs, or a comment. Compounds with a hit are over-represented: about 3.4% of the library has one in this group of screens.

SMILES	HIV Env fusion	miR122 inh	Wnt bcat act	esBAF inh	MITF act
COCCN(C(=O)CCC(=O)Nc1cc(C)on1)C(C(=O)NC1CCCC1)c1ccccc1C (configuration not stated)	-20	nt	1	nt	-16
O=S(=O)(Nc1nc2ccccc2nc1N1CCc2ccccc2C1)c1ccc(Br)cc1	-15	nt	nt	nt	34
Cc1nn(Cc2ccc(Cl)c(Cl)c2)c(C)c1NC(=O)c1noc2c1CCCCC2	56*	-2	nt	3	-4
Cn1cnc2cc(NC(=O)c3cccs3)ccc21	-30	nt	13	nt	93*
Cc1ccc(S(=O)(=O)n2nc(-c3ccco3)nc2SCc2ccccc2)cc1	nt	-4	nt	48*	47
O=C(C[C@@H]1C=C[C@@H](NC(=O)c2cccnc2)[C@H](CO)O1)NCc1ccc(Cl)c(Cl)c1	-33[16.7 µM]	-11[16.7 µM]	nt	2	nt
Cn1c(SCc2ccccc2Cl)nc2ccccc21	nt	1	nt	nt	131*
CS(=O)(=O)N1[C@@H]2Cn3c(ccc(C4=CCCCC4)c3=O)[C@H]1[C@@H](C(=O)N1CCCCC1)[C@@H]2CO	nt	1[16.7 µM]	nt	1	nt
CCS(=O)(=O)NCC[C@@H]1CC[C@@H](NC(=O)C2CCCCC2)[C@H](CO)O1	nt	nt	nt	0	nt
CC(C)C#Cc1cnc2c(c1)C(=O)N([C@H](C)CO)C[C@@H](C)[C@H](CN(C)C(=O)C1CCC1)O2	-2[16.7 µM]	-5[16.7 µM]	nt	-2	nt
N#C/C(=C\c1ccc(OCc2ccc(Br)cc2)cc1)C(=O)Nc1cccc(C(=O)O)c1	-65	-1	30	nt	47
Fc1ccc(Cn2cc(C(=S)N3CCOCC3)c3ccccc32)cc1	26	59	-5	-3	1
O=C(Cc1ccncc1)Nc1ccc2c(c1)[C@@H]1C[C@H](CC(=O)NC3CCCC3)O[C@H](CO)[C@@H]1O2	6[16.7 µM]	29[16.7 µM]	nt	8	nt
CCOC(=O)c1cc2cc3ccccc3cc2[nH]1	-84	3	40*	22	nt
COc1ccc2c(c1)CCc1c(C(=O)N3CCCCCC3)noc1-2	nt	28	nt	44*	121*
O=C(NCC[C@H]1CC[C@H](NC(=O)C2CCOCC2)[C@@H](CO)O1)c1ccc(F)cc1	-17[16.7 µM]	nt	nt	-3	nt
Cc1cccc(S(=O)(=O)N[C@H]2CC[C@@H](CCNC(=O)CCN3CCCCC3)O[C@H]2CO)c1	7[16.7 µM]	nt	nt	-4	nt
COc1ccccc1C(=O)N1C[C@@H]2[C@H](c3ccccc31)[C@@H](CO)N2C(=O)Nc1ccccc1	nt	-7[16.7 µM]	nt	-1	nt
CCCNC(=O)Nc1ccc2c(c1)OC[C@H](C)N(Cc1cccnc1)C[C@H](C)[C@@H](OC)CN(C)C2=O	-15[16.7 µM]	nt	nt	nt	nt
CN(C)c1ccnc(Oc2ccc(C(C)(C)C)cc2)c1C#N	nt	1	nt	52*	48
Nc1ccccc1SCC(=O)Nc1nccs1	1	nt	1	nt	-1
CCCCNC(=O)C[C@@H]1C[C@@]2(C(=O)OCC)CCCC=C2N(CCc2ccc(OC)c(OC)c2)C1=O	-14	nt	-1	nt	nt
Cc1ccc2cc(CN(C(=O)c3ccco3)c3ccccc3)c(=O)[nH]c2c1	nt	-6	nt	54*	6
CC(C)CNS(=O)(=O)c1ccc(CCC(=O)N2CCN(Cc3ccc4c(c3)OCO4)CC2)cc1	79*	27	-1	19	-17
S=C(NCC1CCCO1)N1CCN(c2nc(-c3ccc(Cl)cc3)cs2)CC1 (configuration not stated)	57*	-7	3	-2	-22
SMILES	HIV Env fusion	miR122 inh	Wnt bcat act	esBAF inh	MITF act
Cc1ccc(N2C(=O)c3ccccc3NC2C(C)Cc2ccc3c(c2)OCO3)cc1 (configuration not stated)	-61	11	nt	52*	nt
CS(=O)(=O)Nc1cccc(NC(=O)c2ccc(-n3ccnc3)c3ccoc23)c1	-16	57	1	8	nt
N#C/C(=C\c1ccc(F)cc1)c1nc(-c2ccco2)cs1	-23	-3	12	79*	71
CCOC(=O)c1c(C)[nH]c(C)c1C(=O)CSc1nc2ccccc2c(=O)n1-c1ccc(CC)cc1	9	nt	-3	nt	-11
CC(C)Oc1ccc2c(=O)c(-c3ccccc3)coc2c1	nt	0	56*	35	78
COc1ccc(CCNc2ccncn2)cc1	56*	-6	nt	-14	nt
COc1cc(NC2c3ccccc3C(=O)N2Cc2ccc3c(c2)OCO3)cc(OC)c1OC (configuration not stated)	87*	16	3	-5	nt
CN1C(=O)c2cc(NC(=O)NC3CCCC3)ccc2OC[C@@H]2O[C@H](CC(=O)NC3CCC3)CC[C@@H]21	71*[16.7 µM]	2[16.7 µM]	nt	0	nt
C[C@@H]1CCCCO[C@@H](CN(C)C(=O)CCCN(C)C)[C@@H](C)CN([C@H](C)CO)C(=O)c2cc(NC(=O)NC3CCCCC3)ccc2O1	5[16.7 µM]	3[16.7 µM]	nt	-2	nt
CC1=C(C(=O)NC(C)C)C2(CCC(C)CC2)OC1=O (configuration not stated)	61*	nt	-1	-4	nt
COc1ccc(Cl)cc1C(=O)Nc1ccc2c(c1)OCCO2	-74	6	10	?	48
COC(=O)[C@]12C[C@H](CC(=O)NCc3ccc(OC)c(OC)c3)C(=O)N(CCc3ccc(OC)c(OC)c3)C1=C[C@H](C(C)(C)C)O[C@@H]2C	58*	nt	-2	nt	nt
CCN(CC)C(=O)c1cc2c(=O)c3cc(Cl)ccc3oc2nc1C	3	-1	22	45*	48
CCCCn1cnc2c(SCc3ccccc3)nc(N)nc21	-14	nt	14	50*	45
CC(C)NC(=O)Nc1cccc2c1O[C@@H](CN(C)Cc1ccc(C(=O)O)cc1)[C@H](C)CN([C@H](C)CO)C2=O	nt	-3[16.7 µM]	nt	3	nt
CCN(CC)CCn1c2ccccc2c2nc3ccccc3nc21	-72	-7	3	78*	nt
Fc1cccc(-c2nnn3c2nc(Cl)c2ccccc23)c1	-73	5	40*	?	-11
Cn1cccc1/C=C1\CCc2ccccc2C1=O	-24	-6	34*	-46	5
COc1cccc(S(=O)(=O)N(C)C[C@H]2Oc3ncc(-c4cccc(C(=O)N(C)C)c4)cc3C(=O)N([C@@H](C)CO)C[C@H]2C)c1	3[16.7 µM]	10[16.7 µM]	nt	-3	nt
CC(C)NC(=O)N(C)C[C@@H]1Oc2ncc(C#CC3CC3)cc2C(=O)N([C@@H](C)CO)C[C@@H]1C	-25[16.7 µM]	6[16.7 µM]	nt	-1	nt
Fc1cccc(/C=N/Nc2cc(N3CCOCC3)ncn2)c1	16	2	26	26	98*
CC(=O)C1=C(C)NC(=S)NC1c1ccccc1 (configuration not stated)	74*	nt	-1	nt	nt
CCCCCCCCN1C(=O)[C@H](CC(=O)N2CCCC2)C[C@@]2(C(=O)OCC)CCCC=C12	44	nt	-4	nt	nt
